These results are taken from PubChem BioAssay (EPA / NIEHS).

In general, AC50 refers to the concentration at which the activity in the assay is half-maximal.

Assay [1] concerns the target Bile acid receptor (Homo sapiens) (UniProt Q96RI1). In words: ATG_IR1_CIS: Attagene CIS-FACTORIAL HepG2 Assay for human Nuclear Receptor Subfamily 1 Group H Member 4 (NR1H4), IR1 submotif (AID 2282946; active means hit-call score of the fitted dose curve at least 0.9, where 1 is the maximum; inactive means score below 0.9). To be noted: IR1 reporter transcription, actives raise or lower the signal. The gist of the method: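 Cells (human HepG2) carry transiently transfected cis-promoter reporter transcription units. Compounds are incubated 24 h, total RNA is reverse-transcribed and amplified, and labelled fragments are resolved by capillary electrophoresis. Curves use DMSO as baseline.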

The target in assay [2] is Glucocorticoid receptor (Homo sapiens) (UniProt P04150). In words: ATG_GR_TRANS: Attagene TRANS-FACTORIAL HepG2 Assay for human Glucocorticoid Receptor (GR) (AID 2282978).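 Further: activators score as hits since higher reporter transcript over DMSO is fitted.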 To be noted: HepG2 Attagene TRANS GR reporter, mRNA transcription. The method in brief: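 In this trans-factorial format, exogenous NR-GAL4 chimeric proteins in transfected HepG2 cells regulate GAL4-UAS reporter transcription. After 24 h treatment, reporter mRNA induction relative to DMSO is read by RT-PCR and capillary electrophoresis.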
Chain of Glucocorticoid receptor (Homo sapiens) (P04150 whole entry, looked up, the tested form may be a part): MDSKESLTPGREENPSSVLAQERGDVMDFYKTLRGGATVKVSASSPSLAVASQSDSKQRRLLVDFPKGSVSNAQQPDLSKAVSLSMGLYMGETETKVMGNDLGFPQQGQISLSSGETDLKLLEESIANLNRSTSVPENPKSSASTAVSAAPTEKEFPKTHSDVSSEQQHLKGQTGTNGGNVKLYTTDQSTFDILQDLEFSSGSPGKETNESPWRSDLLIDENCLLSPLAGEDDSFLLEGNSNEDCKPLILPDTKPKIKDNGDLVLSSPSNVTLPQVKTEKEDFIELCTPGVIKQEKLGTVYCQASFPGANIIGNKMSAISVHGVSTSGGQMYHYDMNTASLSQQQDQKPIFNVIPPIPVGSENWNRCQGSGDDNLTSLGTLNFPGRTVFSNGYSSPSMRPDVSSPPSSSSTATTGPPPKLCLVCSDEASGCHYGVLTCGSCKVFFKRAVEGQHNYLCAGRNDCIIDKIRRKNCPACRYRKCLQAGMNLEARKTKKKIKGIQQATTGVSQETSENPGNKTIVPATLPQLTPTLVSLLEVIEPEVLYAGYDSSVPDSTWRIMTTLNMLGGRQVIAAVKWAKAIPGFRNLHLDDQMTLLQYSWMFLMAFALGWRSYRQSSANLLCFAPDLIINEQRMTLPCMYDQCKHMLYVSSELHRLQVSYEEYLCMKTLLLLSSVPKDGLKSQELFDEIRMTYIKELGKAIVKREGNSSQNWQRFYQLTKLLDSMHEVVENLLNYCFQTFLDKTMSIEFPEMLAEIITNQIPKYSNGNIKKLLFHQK

For assay [3], the target named is Oxysterols receptor LXR-alpha (Homo sapiens) (UniProt Q13133). The experiment in a line: ATG_LXRa_TRANS: Attagene TRANS-FACTORIAL HepG2 Assay for human Liver X Receptor alpha (LXRa) (AID 2282980). Conditions: HepG2 Attagene TRANS reporter, LXRa transactivation. The method in brief:
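HepG2 cells transiently transfected with GAL4-UAS reporter units for chimeric NR-Gal4 proteins, exposed to chemicals for 24 h. Reporter mRNA quantified by RT-PCR and capillary electrophoresis; gain of signal fitted relative to DMSO.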

Assay [4] deals with Oxysterols receptor LXR-beta (Homo sapiens) (UniProt P55055). In words: ATG_LXRb_TRANS: Attagene TRANS-FACTORIAL HepG2 Assay for human Liver X Receptor beta (LXRb) (AID 2282981). To be noted: HepG2 Attagene TRANS GAL4-LXRb reporter, mRNA. The gist of the method:
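Transient transfection HepG2 (multiplexed RTUs, GAL4-UAS); NR-Gal4 chimera; 24 h exposure; RNA → RT-PCR → 6-FAM primer extension → HpaI → CE; increase vs DMSO.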

In assay [5] the target is human Peroxisome Proliferator-activated Receptor alpha (PPARa), PPARA (gene 5465) (UniProt Q07869). In words: ATG_PPARa_TRANS: Attagene TRANS-FACTORIAL HepG2 Assay for human Peroxisome Proliferator-activated Receptor alpha (PPARa) (AID 2283001). The gist of the method: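 Read-out is fluorescence of reporter cDNA fragments resolved by capillary electrophoresis after RT-PCR. Human HepG2 liver cells carried transfected PPARa-Gal4 chimera and GAL4-UAS reporter units, treated 24 h; activity scored as increase over DMSO.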
Chain of human Peroxisome Proliferator-activated Receptor alpha (PPARa), PPARA (gene 5465) (Q07869 whole entry, looked up, the tested form may be a part): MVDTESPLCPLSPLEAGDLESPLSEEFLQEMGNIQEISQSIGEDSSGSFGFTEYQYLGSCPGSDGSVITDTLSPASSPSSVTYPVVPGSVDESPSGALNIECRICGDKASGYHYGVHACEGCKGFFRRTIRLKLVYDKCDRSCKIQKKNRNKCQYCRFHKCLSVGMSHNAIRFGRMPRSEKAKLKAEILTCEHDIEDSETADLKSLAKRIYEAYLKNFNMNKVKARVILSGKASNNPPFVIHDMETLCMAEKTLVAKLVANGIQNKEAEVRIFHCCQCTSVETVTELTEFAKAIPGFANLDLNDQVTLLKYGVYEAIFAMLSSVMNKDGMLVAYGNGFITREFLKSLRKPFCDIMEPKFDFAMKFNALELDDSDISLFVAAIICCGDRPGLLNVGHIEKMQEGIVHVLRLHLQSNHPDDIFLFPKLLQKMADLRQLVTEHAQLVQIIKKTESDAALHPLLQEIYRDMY

The target in assay [6] is human Peroxisome Proliferator-activated Receptor delta (PPARd), PPARD (gene 5467) (UniProt Q03181). The experiment in a line: ATG_PPARd_TRANS: Attagene TRANS-FACTORIAL HepG2 Assay for human Peroxisome Proliferator-activated Receptor delta (PPARd) (AID 2283002). The method in brief:
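Cell-based TRANS reporter: HepG2, transient MRTU transfection, 24 h exposure. Readout = reporter mRNA (RT-PCR/CE, 6-FAM). Gain-of-signal fit vs DMSO control.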

The target in assay [7] is Peroxisome proliferator-activated receptor gamma (Homo sapiens) (UniProt P37231). In words: ATG_PPARg_TRANS: Attagene TRANS-FACTORIAL HepG2 Assay for human Peroxisome Proliferator-activated Receptor-gamma (PPARg) (AID 2283007). The method in brief:
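A TRANS-format multiplexed reporter assay measures activity of an exogenous chimeric NR-Gal4 protein in HepG2 cells. After 24 h of chemical exposure, reporter transcripts are amplified, fluorescently labelled and sized by capillary electrophoresis, with gain of signal scored against DMSO.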

The target of assay [8] is human Thyroid Receptor alpha (THRa1), THRA (gene 7067) (UniProt P10827). The experiment in a line: ATG_THRa1_TRANS: Attagene TRANS-FACTORIAL HepG2 Assay for human Thyroid Receptor alpha (THRa1) (AID 2283014). The gist of the method: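 HepG2 cells transiently transfected with chimeric NR-Gal4 and GAL4-UAS reporter units, dosed 24 h. Reporter mRNA quantified by RT-PCR, fluorescent labeling, HpaI digestion and capillary electrophoresis; gain-of-signal fit versus DMSO.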
Chain of human Thyroid Receptor alpha (THRa1), THRA (gene 7067) (P10827 whole entry, looked up, the tested form may be a part): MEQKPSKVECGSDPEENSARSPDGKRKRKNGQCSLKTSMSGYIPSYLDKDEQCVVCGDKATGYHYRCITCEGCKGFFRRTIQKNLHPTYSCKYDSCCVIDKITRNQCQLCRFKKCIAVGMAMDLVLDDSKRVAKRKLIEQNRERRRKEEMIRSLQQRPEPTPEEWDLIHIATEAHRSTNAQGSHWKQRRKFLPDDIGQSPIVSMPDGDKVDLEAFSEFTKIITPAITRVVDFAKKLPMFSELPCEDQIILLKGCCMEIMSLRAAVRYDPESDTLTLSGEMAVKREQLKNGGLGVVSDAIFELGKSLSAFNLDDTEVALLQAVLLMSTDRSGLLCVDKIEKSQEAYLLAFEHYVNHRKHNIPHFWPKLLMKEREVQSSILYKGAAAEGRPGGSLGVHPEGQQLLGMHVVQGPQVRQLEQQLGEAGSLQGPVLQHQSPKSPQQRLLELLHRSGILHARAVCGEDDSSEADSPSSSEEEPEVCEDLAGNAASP

For assay [9], the target named is Retinoic acid receptor alpha (Homo sapiens) (UniProt P10276). In words: ATG_DR5_RAR_CIS: Attagene CIS-FACTORIAL HepG2 Assay for human Retinoic Acid Receptor Alpha (RARE), DR5 submotif (AID 2282934; active means hit-call score of the fitted dose curve at least 0.9, where 1 is the maximum; inactive means score below 0.9). Conditions: HepG2 Attagene cis-factorial RARE DR5 reporter, mRNA; actives raise or lower the signal. The gist of the method: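 HepG2, transient cis-reporter transfection, 24 h exposure. mRNA readout: RT-PCR, FAM label, HpaI cut, capillary electrophoresis. DMSO baseline, gain/loss fitting.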
Chain of Retinoic acid receptor alpha (Homo sapiens) (P10276 whole entry, looked up): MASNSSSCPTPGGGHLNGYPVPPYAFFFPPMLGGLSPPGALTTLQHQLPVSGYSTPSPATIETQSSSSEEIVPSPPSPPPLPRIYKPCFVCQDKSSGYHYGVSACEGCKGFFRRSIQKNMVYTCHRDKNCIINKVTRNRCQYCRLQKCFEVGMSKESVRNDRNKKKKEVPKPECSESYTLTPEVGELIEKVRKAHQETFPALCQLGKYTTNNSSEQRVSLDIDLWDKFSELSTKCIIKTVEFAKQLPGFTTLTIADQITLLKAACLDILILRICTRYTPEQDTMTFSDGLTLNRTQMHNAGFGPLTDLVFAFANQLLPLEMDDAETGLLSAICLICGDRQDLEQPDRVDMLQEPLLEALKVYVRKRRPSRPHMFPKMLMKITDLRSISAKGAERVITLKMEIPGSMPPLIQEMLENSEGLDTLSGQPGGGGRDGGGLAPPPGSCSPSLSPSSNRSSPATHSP

Assay [10] can be described thus: ATG_PBREM_CIS: Attagene CIS-FACTORIAL HepG2 Assay for human Phenobarbital-responsive Enhancer Module (PBREM) (AID 2282955; active means hit-call score of the fitted dose curve at least 0.9, where 1 is the maximum; inactive means score below 0.9). Conditions: HepG2 PBREM cis-reporter, Attagene multiplexed transcription; actives raise or lower the signal. The gist of the method: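 Fluorescence of labelled reporter cDNA fragments, resolved by capillary electrophoresis, gives mRNA induction in transfected HepG2 cells treated for 24 h; DMSO serves as negative control and baseline.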

The target of assay [11] is Nuclear receptor subfamily 1 group I member 3 (Homo sapiens) (UniProt Q14994). The experiment in a line: ATG_CAR_TRANS: Attagene TRANS-FACTORIAL HepG2 Assay for human Constitutive Androstane Receptor (CAR) (AID 2282969).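 Further: activators raise reporter mRNA above DMSO so AC50 marks induction.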 Conditions: HepG2 Attagene TRANS-FACTORIAL CAR reporter. The method in brief: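 Readout is reporter mRNA induction, quantified by fluorescent primer extension and capillary electrophoresis after RT-PCR. Cells were HepG2 transiently carrying chimeric NR-Gal4 constructs with GAL4-UAS reporters, treated for 24 h; activity scored upward from DMSO.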
Chain of Nuclear receptor subfamily 1 group I member 3 (Homo sapiens) (Q14994 whole entry, looked up, the tested form may be a part): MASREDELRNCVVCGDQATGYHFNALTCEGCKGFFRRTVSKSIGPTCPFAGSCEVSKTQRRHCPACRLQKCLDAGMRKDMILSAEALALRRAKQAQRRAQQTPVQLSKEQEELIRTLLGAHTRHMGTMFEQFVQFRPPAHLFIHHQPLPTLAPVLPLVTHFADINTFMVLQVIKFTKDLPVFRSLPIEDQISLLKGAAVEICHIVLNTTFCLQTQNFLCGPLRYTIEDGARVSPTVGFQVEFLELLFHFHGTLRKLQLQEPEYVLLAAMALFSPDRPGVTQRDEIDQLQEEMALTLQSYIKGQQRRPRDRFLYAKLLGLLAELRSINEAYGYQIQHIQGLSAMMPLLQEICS

The target in assay [12] is human RAR-related Orphan Receptor beta (RORb), RORB (gene 6096) (UniProt Q92753). In words: ATG_RORb_TRANS: Attagene TRANS-FACTORIAL HepG2 Assay for human RAR-related Orphan Receptor beta (RORb) (AID 2283010). The gist of the method:
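HepG2 cells transiently transfected with GAL4-UAS reporter units expressing chimeric NR-Gal4 protein; reporter mRNA measured 24 h after dosing by RT-PCR, 6-FAM labelling and capillary electrophoresis. Gain-of-signal fitted relative to DMSO baseline.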

In assay [13] the target is human Vitamin D Receptor (VDR), VDR (gene 7421) (UniProt P11473). The experiment in a line: ATG_VDR_TRANS: Attagene TRANS-FACTORIAL HepG2 Assay for human Vitamin D Receptor (VDR) (AID 2283022). The method in brief:
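HepG2 cells were transiently transfected with GAL4-UAS reporter units and a chimeric VDR-Gal4 construct, then dosed for 24 hours. Reporter mRNA was quantified by RT-PCR, fluorescent labeling, HpaI digestion and capillary electrophoresis; gain of signal analysed vs DMSO.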

Assay [14] in a line: ATG_M_32_TRANS: Attagene TRANS-FACTORIAL HepG2 Assay for M32 Transcription Factor (Internal Marker) (AID 2282984). To be noted: HepG2 Attagene TRANS M32 internal marker reporter. The gist of the method:
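Measures reporter mRNA induction in human HepG2 liver cells after 24 h chemical treatment. Transcripts from transiently transfected GAL4-UAS reporter units are amplified, fluorescently labelled and sized by capillary electrophoresis; gain of signal relative to DMSO.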

Assay [15] addresses Nuclear receptor subfamily 4 group A member 2 (Homo sapiens) (UniProt P43354). In words: ATG_NURR1_TRANS: Attagene TRANS-FACTORIAL HepG2 Assay for human Nuclear Receptor Related Protein 1 (NURR1) (AID 2282985). To be noted: HepG2 Attagene TRANS reporter, mRNA readout. The gist of the method:
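Transient transfection of HepG2, human liver cells, with multiple GAL4-UAS reporter transcription units. Cells dosed 24 h, RNA isolated, reverse-transcribed, PCR-amplified, FAM-labelled, HpaI-digested, sized by capillary electrophoresis. DMSO served as negative control.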

A short description of assay [16]: ATG_GAL4_TRANS: Attagene TRANS-FACTORIAL HepG2 Assay for GAL4 (Internal Marker) (AID 2282976). Conditions: HepG2 Attagene TRANS GAL4 internal marker reporter. The method in brief: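 Background-control readout: GAL4-UAS reporter transcript in transiently transfected HepG2 cells after 24 h compound exposure. Measured by RT-PCR, 6-FAM primer extension, HpaI digest and capillary electrophoresis; gain-of-signal fit versus DMSO.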

Assay [17] is described as follows: TOX21_p53_BLA_p3_viability: Viability Assessment in the Tox21 HCT-116 p53 Agonism Beta-lactamase Assay, Phase 3 (AID 2283593).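 Further: cells exposed to compound for 16 h before reading.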 The method in brief:
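Cellular ATP was quantified by CellTiter-Glo luminescence, read after 30 min at room temperature. Beforehand, HCT116 cells (4000/well) received compound 5 h post-seeding, 217-fold diluted from DMSO, then incubated 16 h at 37C.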

Assay [18] is described as follows: CCTE_Harrill_HTTr_Apoptosis_MCF7: CCTE's 6-hour Apoptosis Assessment for the High-Throughput Transcriptomics (HTTr) Platform, in MCF-7 cells cultured in DMEM + 10% fetal bovine serum, Harrill Lab (AID 2284011; active means hit-call score of the fitted dose curve at least 0.9, where 1 is the maximum; inactive means score below 0.9). The method in brief:
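MCF-7 cells in DMEM + 10% FBS exposed 6 h to chemicals over an eight-point dilution series. Caspase-3/7 activation imaged by high-content CellEvent Green staining; fitted bidirectionally versus DMSO.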

Assay [19] can be described thus: TOX21_p53_BLA_p2_viability: Viability Assessment in the Tox21 HCT-116 p53 Agonism Beta-lactamase Assay, Phase 2 (AID 2283591).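 Further: compound exposure lasted 16 h at 37 °C; actives lower the ATP signal meaning cytotoxicity.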 The method in brief: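 Cytotoxicity readout: CellTiter-Glo ATP luminescence, 30 min at room temperature, after the beta-lactamase read. Cells were HCT116 exposed 16 h at 37C to compounds pin-transferred at 217-fold dilution from DMSO stocks.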

Assay [20] is described as follows: TOX21_p53_BLA_p4_viability: Viability Assessment in the Tox21 HCT-116 p53 Agonism Beta-lactamase Assay, Phase 4 (AID 2283597).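 Further: hits lower the luminescence signal meaning cytotoxicity.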 The method in brief: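 HCT-116 p53-bla cells, 4000/well, dosed after 5 h attachment and incubated 16 h at 37 °C, 5% CO2. Viability from CellTiter-Glo ATP luminescence after 30 min at room temperature, taken after the beta-lactamase read; loss of signal indicates cytotoxicity.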

Records with an inconclusive call do not appear. Activity calls are given as the source filed them. How the source made its calls, unless noted: active means hit-call score of the fitted dose curve at least 0.9, where 1 is the maximum; inconclusive means response in the unintended direction; inactive means score below 0.9.

Chain of Peroxisome proliferator-activated receptor gamma (Homo sapiens) (P37231 whole entry, looked up, the tested form may be a part): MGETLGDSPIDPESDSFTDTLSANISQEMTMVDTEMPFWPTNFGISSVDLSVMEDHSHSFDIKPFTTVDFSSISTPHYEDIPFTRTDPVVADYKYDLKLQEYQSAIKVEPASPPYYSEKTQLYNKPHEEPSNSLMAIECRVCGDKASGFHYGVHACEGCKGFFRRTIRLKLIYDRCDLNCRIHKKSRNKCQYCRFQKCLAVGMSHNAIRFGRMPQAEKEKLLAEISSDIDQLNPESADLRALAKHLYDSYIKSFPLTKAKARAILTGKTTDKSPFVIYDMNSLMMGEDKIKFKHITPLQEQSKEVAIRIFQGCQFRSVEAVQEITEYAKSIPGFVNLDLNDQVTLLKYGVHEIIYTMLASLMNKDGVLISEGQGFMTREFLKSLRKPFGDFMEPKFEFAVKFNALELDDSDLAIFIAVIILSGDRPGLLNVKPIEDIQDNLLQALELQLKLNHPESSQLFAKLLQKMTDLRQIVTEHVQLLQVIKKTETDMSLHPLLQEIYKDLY
Chain of human Peroxisome Proliferator-activated Receptor delta (PPARd), PPARD (gene 5467) (Q03181 whole entry, looked up): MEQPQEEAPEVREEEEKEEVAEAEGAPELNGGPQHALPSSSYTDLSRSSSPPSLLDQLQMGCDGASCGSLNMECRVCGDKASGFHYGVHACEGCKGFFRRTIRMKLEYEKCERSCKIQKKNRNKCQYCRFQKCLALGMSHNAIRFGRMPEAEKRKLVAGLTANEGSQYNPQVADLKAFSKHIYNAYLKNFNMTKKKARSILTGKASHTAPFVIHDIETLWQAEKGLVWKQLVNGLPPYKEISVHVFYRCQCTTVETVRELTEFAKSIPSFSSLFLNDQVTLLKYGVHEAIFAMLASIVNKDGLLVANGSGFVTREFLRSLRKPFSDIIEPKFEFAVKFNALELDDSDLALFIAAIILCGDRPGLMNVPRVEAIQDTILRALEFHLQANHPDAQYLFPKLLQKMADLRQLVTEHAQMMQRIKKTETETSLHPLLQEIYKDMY
Chain of Oxysterols receptor LXR-beta (Homo sapiens) (P55055 whole entry, looked up, the tested form may be a part): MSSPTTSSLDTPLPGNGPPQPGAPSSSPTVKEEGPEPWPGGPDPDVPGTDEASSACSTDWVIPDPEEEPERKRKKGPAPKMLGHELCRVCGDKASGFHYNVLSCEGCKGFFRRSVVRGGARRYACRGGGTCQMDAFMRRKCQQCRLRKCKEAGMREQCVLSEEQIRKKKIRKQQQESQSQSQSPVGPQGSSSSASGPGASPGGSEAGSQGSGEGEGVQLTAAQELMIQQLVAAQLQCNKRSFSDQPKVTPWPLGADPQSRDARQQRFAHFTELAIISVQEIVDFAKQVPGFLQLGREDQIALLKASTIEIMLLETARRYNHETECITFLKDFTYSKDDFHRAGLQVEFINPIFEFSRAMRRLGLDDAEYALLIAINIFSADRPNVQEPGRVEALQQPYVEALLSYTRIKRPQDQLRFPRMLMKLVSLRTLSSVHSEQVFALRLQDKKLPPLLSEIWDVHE
Chain of human Vitamin D Receptor (VDR), VDR (gene 7421) (P11473 whole entry, looked up, the tested form may be a part): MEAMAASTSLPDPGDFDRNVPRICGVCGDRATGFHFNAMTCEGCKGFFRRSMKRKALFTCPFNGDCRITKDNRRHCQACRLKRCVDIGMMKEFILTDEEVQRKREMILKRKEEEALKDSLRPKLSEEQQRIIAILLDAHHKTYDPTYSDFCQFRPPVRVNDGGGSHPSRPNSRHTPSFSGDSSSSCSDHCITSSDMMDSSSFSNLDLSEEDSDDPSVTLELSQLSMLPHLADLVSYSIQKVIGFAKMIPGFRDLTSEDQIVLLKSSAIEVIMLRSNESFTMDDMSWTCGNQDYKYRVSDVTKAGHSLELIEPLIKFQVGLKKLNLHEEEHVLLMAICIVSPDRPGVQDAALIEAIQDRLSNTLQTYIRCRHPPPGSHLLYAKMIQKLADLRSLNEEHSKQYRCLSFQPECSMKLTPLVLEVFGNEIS
Chain of Nuclear receptor subfamily 4 group A member 2 (Homo sapiens) (P43354 whole entry, looked up, the tested form may be a part): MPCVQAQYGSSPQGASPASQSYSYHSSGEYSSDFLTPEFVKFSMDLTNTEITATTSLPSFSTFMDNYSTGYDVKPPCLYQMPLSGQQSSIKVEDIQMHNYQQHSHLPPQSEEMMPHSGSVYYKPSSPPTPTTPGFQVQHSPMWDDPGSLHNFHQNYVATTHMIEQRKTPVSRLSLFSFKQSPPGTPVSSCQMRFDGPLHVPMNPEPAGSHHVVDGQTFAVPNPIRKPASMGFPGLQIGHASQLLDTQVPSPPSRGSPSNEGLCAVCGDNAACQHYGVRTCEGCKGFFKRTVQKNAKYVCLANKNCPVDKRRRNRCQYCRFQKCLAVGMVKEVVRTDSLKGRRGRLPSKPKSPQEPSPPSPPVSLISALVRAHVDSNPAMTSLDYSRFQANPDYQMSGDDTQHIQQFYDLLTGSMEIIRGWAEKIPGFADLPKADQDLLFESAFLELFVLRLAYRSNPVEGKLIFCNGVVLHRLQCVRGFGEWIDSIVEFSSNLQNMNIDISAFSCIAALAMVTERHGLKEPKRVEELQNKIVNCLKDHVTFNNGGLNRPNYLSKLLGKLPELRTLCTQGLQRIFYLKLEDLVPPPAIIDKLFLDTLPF

Consider `CCCCOP(=O)(O)OCCCC`, for which the molecule was called inactive in [1], in assay [2], in assay [3], in assay [4], in [5] and in assay [6]. Further, the call in assay [7] and in [8] was inactive.
Consider `CC(C)c1ccc(O)cc1`, for which the result in [9], in assay [10], in [11], in assay [2], in assay [4] and in [5] was inactive. Also, the outcome in assay [6], in assay [7], in assay [12] and in assay [13] was inactive.
As to `O=S(=O)(O)OOS(=O)(=O)O`, the result in [4], in [14], in [15], in assay [6] and in [8] was inactive.
Take `CCOC(=O)COc1ccc(Cl)cc1Cl`: the result in [9], in [10], in assay [11], in assay [16], in assay [2] and in assay [14] was inactive. The call in [6], in assay [17] and in assay [18] was inactive.
As for `CCc1cccc(C)c1N(C(=O)CCl)[C@@H](C)COC`, the molecule was classed as inactive in [9], in assay [10], in assay [11], in assay [14], in [15] and in [13]. Moreover, the outcome in [19], in [17], in [20] and in [18] was inactive. Also, the AC50 in assay [7] was 27 µM (active).
Consider `CC=Cc1ccc2c(c1)OCO2`, for which the molecule was called inactive in assay [9], in assay [11], in assay [4], in assay [15], in assay [6] and in [7]. Moreover, the result in [12], in assay [8], in assay [13], in assay [17] and in assay [20] was inactive.
For `Nc1cc(Cl)cc(Cl)c1`, the molecule was classed as inactive in assay [9], in [1], in assay [10], in [4], in [14] and in assay [15]. Also, the molecule was called inactive in [5], in assay [8], in assay [13] and in [19].
As for `CN1C(=O)CCS(=O)(=O)C1c1ccc(Cl)cc1` (configuration not stated), the result in assay [9], in [16], in [14], in assay [5], in assay [6] and in [8] was inactive. For the same molecule, the outcome in assay [18] was inactive.
In the case of `CCC(=O)c1ccc(Cl)cc1`, the molecule was called inactive in [9], in assay [11], in [16], in assay [2], in [3] and in [4]. Also, the molecule was classed as inactive in assay [14], in [15], in [6], in assay [8] and in assay [13].
